Inconclusive results are not listed. The source made the active and inactive calls. Unless noted, calls come from the whole dose curve; as a rule, active = well fitted curve in either direction with a large enough effect (not every such curve was filed as active); inconclusive = small, poorly fitted or top-dose-only effect, or another doubt; inactive = flat fitted curve, though single readings scatter.
Assays:
[1] = AP1 Signaling Pathway (AID 357); conditions: ME-180 AP-1-bla reporter, EGF-induced, beta-lactamase ratio, 5 h; at 17.2 µM (top of the series) unless noted;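 note: ME-180 reporter cells stimulated with EGF at its EC50 level; % is set by controls: 0 for no effect and ±100 for the full control effect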
Outline: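 A ratiometric CCF4 readout (405 nm excitation; 460 and 530 nm emission) quantified AP-1-driven beta-lactamase in ME-180 cells after 5 h with compound and EC50 EGF; AC50 values were derived for activators and inhibitors.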

[2] = Stat Signaling Pathway (AID 446);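 note: ME-180 cervical cancer cells given 40 pM IL-6 alongside compound; SIE-controlled beta-lactamase reporter measured as 460/530 nm FRET emission ratio; % is set by controls: 0 for no effect and ±100 for the full control effect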
Outline: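 Reporter line: ME-180 cervical carcinoma, SIE-beta-lactamase. Treatment: compound with 40 pM IL-6, 5 hrs, 37 C, in low-serum OPTI-MEM with 10 mM HEPES pH 7.3. Detection: 460/530 nm fluorescence.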

[3] = molecular target: Glucocorticoid receptor (Homo sapiens) (UniProt P04150); assay: GR-GFP Redistribution (AID 450;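 active = compounds whose dose series gives a full or clear partial fitted curve of increased nuclear translocation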; note: potency is the fitted concentration of half-maximal effect); conditions: U2OS GR-GFP nuclear translocation, laser cytometry, 2 h
[4] = molecular target: Cytochrome P450 1A2 (Homo sapiens) (UniProt P05177); assay: p450-cyp1a2 (AID 410; calls by dose curve; note: potency is the fitted concentration of half-maximal effect;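 for activity change, negative = inhibition: -100% = full effect of reference inhibitor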)
Outline: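 20nM CYP1A2 with 100uM Luciferin-ME (at Km) in 100mM KPO4; compound preincubated 10 min, NADPH regeneration added, 60 min at room temperature. Luciferin quantified by luminescence after detection reagent; normalized to 57 uM furafylline.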

[5] = molecular target: Glucocorticoid receptor (Homo sapiens) (UniProt P04150); assay: GR-EFC Redistribution (AID 451; calls by dose curve; note: potency is the fitted concentration of half-maximal effect); conditions: CHO-K1 GR-EFC translocation, beta-gal luminescence, 2 h
Outline: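 CHO-K1 cells expressing nuclear EA and GR-ED fragments of b-gal; compounds titrated up to 46 uM final, 2 h at 37 C. GR nuclear translocation read as complemented b-gal luminescence after 1 h RT detection.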

[6] = molecular target: Mitogen-activated protein kinase 10 (Mus musculus) (UniProt Q61831); assay: JNK3 AlphaScreen Assay (AID 530);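 note: kinase came from lysate of stimulated human HepG2 cells; signal reports phosphorylation of biotinylated GST-cJun 1-79 at Ser73 with 10 µM ATP; % is set by controls: 0 for no effect and ±100 for the full control effect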
Outline: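 Pre-activated (IL-1β/TNFα) JNK3 in HepG2 lysates phosphorylates biotin-GST-cJun(1-79), 10 uM ATP; anti-phospho-cJun(Ser73) AlphaScreen read at room temperature, pH 7.6 Tris buffer. Compounds pre-incubated 15 min as titrations.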

[7] = molecular target: Cytochrome P450 2C9 (Homo sapiens) (UniProt P11712); assay: qHTS Assay for Inhibitors and Substrates of Cytochrome P450 2C9 (AID 883; active = well fitted curve in the direction sought with a large enough effect; an effect the other way counts as inactive or inconclusive; note: nearly all actives have a fitted effect of over 60% in size; note: potency is the fitted concentration of half-maximal effect; for activity change, negative = inhibition: % is set by controls: 0 for no effect and ±100 for the full control effect)
Outline: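 10nM CYP2C9 + 100uM Luciferin-H (=KM), 25mM KPO4; cpd 10 min 37C; NADPH regen, 60 min 37C; stop/detect with P450 Glo-Buffer 20 min; luminescence. Norm. to 57uM sulphaphenazole as full inhibition.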

[8] = molecular target: Cytochrome P450 3A4 (Homo sapiens) (UniProt P08684); assay: qHTS Assay for Inhibitors and Substrates of Cytochrome P450 3A4 (AID 884; active = well fitted curve in the direction sought with a large enough effect; an effect the other way counts as inactive or inconclusive; note: % is set by controls: 0 for no effect and ±100 for the full control effect; nearly all actives have a fitted effect of over 50% in size)
Outline: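 20 nM human CYP3A4 with 25 uM Luciferin-PPXE (at KM) in 200 mM KPO4, preincubated 10 min with compound; NADPH regeneration started a 60 min RT reaction. Luciferin detected by luminescence, normalized to 57 uM ketoconazole as full inhibition.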

[9] = molecular target: Cytochrome P450 2C19 (Homo sapiens) (UniProt P33261); assay: qHTS Assay for Inhibitors and Substrates of Cytochrome P450 2C19 (AID 899; active = well fitted curve in the direction sought with a large enough effect; an effect the other way counts as inactive or inconclusive; note: nearly all actives have a fitted effect of over 60% in size; note: potency is the fitted concentration of half-maximal effect)
Outline: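 Luminescent read-out of luciferin formed from Luciferin-H EGE (10uM, equal to KM). Enzyme 5nM in 50mM KPO4; compound added, 10 min at 37C, then NADPH regenerating system for 60 min at 37C. Full inhibition defined by 57uM ketoconazole.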

[10] = molecular target: DNA dC->dU-editing enzyme APOBEC-3G (Homo sapiens) (UniProt Q9HC16); assay: qHTS for inhibitors of Vif-A3G interactions: Validation (AID 588379; active = well fitted curve in the direction sought with a large enough effect; an effect the other way counts as inactive or inconclusive; note: 0% is about no effect)
Outline: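 HeLa cells stably expressing Vif and A3G-eYFP, 700 cells/well, incubated overnight at 37 deg C, then exposed to compound overnight at 37 deg C. Inhibition of Vif-mediated degradation read as increased yellow fluorescence (Ex 488/Em 500-530) by laser-scanning cytometry.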

[11] = molecular target: 3',5'-cyclic-AMP phosphodiesterase 4B (Homo sapiens) (UniProt Q07343); assay: qHTS Assay for Inhibitors of PDE-IV (AID 607; active = well fitted activation curve with a large enough effect in the main read-out, with a control signal flat, not every such curve was filed as active; note: % of control where 0% means no effect)
Outline: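 Cell-based read-out of cAMP via a modified cyclic nucleotide-gated channel and membrane potential dye (535/590 nm) in HEK293 cells expressing PDE4 endogenously. Compounds tested up to 22.9 uM final; 100 uM RO 20-1724 reference.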

[12] = molecular target: Cytochrome P450 2D6 (Homo sapiens) (UniProt P10635); assay: qHTS Assay for Inhibitors and Substrates of Cytochrome P450 2D6 (AID 891; active = well fitted curve in the direction sought with a large enough effect; an effect the other way counts as inactive or inconclusive; note: nearly all actives have a fitted effect of over 60% in size; note: potency is the fitted concentration of half-maximal effect)
Outline: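 Human CYP2D6 (5 nM) with 30 uM Luciferin-ME EGE (at Km) in 100 mM KPO4, compound preincubated 10 min, then NADPH regeneration system for 60 min at room temperature. Luciferin read by luminescence; normalized to 1.43 uM quinidine.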

[13] = qHTS Assay for Identification of Small Molecule Agonists for Hypoxia Response Element Signaling Pathway (AID 914; active = well fitted activation curve with a large enough effect in the signal ratio, with a control signal flat, not every such curve was filed as active; the % refers to the signal ratio; note: potency is the fitted concentration of half-maximal effect); conditions: ME-180 (cervical carcinoma) HRE-bla reporter, beta-lactamase ratio, CoCl2, 17 h; activation: stronger effect = higher value
Outline: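 Read-out: CCF4 FRET ratio of 460nm to 530nm emission (excitation 405nm) after 2.5 hours at room temperature, taken from HRE-bla ME-180 cells that had been exposed to compound and EC50 CoCl2 for 17 hours.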

Sequence of Glucocorticoid receptor (Homo sapiens) (P04150 whole entry, looked up, the tested form may be a part): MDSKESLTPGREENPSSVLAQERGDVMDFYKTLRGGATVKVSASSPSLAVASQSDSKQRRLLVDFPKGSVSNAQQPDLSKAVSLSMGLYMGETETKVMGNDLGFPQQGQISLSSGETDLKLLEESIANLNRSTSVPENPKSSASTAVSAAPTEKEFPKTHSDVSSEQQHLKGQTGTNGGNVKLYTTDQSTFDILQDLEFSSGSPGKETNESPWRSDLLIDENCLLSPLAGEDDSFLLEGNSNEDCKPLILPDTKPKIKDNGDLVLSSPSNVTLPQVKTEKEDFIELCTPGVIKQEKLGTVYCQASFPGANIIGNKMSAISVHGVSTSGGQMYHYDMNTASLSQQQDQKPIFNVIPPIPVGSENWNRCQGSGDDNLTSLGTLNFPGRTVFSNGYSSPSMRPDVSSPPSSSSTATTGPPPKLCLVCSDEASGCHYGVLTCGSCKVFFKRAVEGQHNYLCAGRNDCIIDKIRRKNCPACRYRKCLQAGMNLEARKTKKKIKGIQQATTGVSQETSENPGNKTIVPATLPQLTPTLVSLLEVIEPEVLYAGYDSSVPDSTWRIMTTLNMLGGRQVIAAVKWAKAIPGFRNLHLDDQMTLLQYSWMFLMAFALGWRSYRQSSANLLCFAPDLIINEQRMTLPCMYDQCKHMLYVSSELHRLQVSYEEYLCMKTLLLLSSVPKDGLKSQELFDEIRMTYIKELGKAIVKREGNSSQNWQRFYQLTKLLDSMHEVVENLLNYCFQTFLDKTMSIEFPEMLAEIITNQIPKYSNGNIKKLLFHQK
Sequence of Cytochrome P450 1A2 (Homo sapiens) (P05177 whole entry, looked up): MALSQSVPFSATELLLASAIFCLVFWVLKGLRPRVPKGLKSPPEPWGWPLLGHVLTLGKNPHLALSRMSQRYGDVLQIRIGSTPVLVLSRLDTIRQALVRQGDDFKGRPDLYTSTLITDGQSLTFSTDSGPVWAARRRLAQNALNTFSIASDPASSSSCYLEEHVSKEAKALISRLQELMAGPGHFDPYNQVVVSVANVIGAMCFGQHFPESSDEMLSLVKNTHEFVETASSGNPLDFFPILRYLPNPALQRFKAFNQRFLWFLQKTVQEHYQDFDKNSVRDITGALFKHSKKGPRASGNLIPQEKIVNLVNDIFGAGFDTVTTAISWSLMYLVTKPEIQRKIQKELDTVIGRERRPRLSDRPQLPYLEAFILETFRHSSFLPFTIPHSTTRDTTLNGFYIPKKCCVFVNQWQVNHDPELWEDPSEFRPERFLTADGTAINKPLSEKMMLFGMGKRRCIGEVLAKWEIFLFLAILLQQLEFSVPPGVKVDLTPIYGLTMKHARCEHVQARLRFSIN
Sequence of 3',5'-cyclic-AMP phosphodiesterase 4B (Homo sapiens) (Q07343 whole entry, looked up): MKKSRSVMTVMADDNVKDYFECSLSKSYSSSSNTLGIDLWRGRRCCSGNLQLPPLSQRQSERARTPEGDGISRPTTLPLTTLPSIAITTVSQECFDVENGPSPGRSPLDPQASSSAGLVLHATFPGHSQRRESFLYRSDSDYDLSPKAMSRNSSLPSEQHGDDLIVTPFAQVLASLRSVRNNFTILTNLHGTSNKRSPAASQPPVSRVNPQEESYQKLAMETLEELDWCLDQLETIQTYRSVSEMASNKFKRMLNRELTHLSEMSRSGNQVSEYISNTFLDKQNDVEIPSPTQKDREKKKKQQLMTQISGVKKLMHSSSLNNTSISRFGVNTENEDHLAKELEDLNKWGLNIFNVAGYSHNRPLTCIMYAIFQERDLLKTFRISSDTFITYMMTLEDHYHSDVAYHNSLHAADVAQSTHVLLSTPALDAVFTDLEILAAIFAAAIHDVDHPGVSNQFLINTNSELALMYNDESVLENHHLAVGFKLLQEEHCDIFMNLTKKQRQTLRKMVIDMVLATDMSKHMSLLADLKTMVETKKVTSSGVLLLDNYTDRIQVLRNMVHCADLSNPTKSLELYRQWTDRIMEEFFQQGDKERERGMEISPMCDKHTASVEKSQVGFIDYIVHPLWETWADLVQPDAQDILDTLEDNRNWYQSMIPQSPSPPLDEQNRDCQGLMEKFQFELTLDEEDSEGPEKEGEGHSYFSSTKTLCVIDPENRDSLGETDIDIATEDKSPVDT
Sequence of Cytochrome P450 2D6 (Homo sapiens) (P10635 whole entry, looked up): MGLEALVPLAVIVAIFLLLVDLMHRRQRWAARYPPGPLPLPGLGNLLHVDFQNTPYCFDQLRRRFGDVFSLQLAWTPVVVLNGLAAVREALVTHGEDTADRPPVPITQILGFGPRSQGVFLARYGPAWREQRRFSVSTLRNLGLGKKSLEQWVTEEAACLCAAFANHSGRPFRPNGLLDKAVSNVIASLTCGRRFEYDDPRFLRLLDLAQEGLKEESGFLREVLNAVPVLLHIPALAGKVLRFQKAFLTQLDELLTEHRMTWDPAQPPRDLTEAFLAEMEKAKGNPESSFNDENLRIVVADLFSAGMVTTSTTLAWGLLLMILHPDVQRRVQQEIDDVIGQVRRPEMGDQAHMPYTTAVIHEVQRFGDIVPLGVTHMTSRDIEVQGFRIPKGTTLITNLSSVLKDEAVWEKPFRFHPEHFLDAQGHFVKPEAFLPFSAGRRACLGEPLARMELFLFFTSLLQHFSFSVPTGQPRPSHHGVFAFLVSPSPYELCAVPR
Sequence of Cytochrome P450 2C19 (Homo sapiens) (P33261 whole entry, looked up): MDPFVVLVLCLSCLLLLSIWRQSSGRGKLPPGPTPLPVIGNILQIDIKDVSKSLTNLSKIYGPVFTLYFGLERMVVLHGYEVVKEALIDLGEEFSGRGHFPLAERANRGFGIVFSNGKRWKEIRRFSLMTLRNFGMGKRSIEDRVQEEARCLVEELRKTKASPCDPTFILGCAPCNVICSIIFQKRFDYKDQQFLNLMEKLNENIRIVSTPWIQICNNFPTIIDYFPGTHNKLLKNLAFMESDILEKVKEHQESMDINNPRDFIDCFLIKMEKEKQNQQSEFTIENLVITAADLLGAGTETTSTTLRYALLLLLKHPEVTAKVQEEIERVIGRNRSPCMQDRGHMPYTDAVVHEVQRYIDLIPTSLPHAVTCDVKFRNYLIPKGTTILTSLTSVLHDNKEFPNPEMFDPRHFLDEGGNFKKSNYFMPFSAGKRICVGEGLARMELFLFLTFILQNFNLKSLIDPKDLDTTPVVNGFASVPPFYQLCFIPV
Sequence of Cytochrome P450 2C9 (Homo sapiens) (P11712 whole entry, looked up): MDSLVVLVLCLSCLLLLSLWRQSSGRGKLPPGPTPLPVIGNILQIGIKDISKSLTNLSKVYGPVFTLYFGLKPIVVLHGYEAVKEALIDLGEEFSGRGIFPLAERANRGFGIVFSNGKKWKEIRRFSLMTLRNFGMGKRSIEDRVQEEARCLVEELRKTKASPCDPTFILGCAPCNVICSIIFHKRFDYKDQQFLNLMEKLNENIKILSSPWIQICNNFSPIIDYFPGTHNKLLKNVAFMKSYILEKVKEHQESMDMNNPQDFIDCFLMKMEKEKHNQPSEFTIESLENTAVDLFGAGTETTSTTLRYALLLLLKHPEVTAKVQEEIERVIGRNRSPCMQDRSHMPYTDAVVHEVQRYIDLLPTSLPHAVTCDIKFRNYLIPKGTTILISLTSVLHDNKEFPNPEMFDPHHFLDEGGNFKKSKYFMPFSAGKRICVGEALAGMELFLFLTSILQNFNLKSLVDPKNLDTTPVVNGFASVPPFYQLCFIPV
Sequence of DNA dC->dU-editing enzyme APOBEC-3G (Homo sapiens) (Q9HC16 whole entry, looked up): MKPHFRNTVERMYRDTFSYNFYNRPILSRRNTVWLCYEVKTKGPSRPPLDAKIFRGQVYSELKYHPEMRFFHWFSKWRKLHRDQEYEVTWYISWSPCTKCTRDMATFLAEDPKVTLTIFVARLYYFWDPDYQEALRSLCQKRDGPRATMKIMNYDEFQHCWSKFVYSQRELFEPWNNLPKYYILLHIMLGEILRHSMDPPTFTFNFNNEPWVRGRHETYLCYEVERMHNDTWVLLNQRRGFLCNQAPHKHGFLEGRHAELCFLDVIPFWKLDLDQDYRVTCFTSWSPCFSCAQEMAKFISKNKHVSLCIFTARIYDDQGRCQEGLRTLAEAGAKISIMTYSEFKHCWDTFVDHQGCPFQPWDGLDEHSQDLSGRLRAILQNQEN
Sequence of Cytochrome P450 3A4 (Homo sapiens) (P08684 whole entry, looked up): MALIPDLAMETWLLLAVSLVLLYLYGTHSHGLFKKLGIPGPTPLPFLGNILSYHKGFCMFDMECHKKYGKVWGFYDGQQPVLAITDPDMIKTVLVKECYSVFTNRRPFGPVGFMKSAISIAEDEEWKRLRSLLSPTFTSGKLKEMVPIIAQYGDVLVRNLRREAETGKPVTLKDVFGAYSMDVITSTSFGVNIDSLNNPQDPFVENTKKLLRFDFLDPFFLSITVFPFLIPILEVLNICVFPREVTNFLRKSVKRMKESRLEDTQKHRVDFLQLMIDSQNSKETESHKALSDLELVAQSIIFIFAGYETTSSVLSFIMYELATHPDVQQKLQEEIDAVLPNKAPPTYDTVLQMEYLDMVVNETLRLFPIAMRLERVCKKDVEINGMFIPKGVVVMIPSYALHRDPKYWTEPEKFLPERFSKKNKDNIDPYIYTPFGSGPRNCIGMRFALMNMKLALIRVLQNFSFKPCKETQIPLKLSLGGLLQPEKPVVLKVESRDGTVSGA

Cc1c(N=Cc2c(O)n(CCc3ccccc3)c(=O)[nH]c2=O)c(=O)n(-c2ccccc2)n1C
inactive: activity change, negative = inhibition [1] -11.1% | outcome [2] | Potency [3] > 20.6 µM

CC[C@]1(O)C(=O)OCc2c1cc1n(c2=O)Cc2cc3ccccc3nc2-1
active: Potency [4] 5.01 µM
inactive: Potency [3] > 46 µM | Potency [5] > 46 µM | outcome [6] | Potency [7] | Potency [8] | Potency [9] | outcome [10]

O=C1C2CCN(CC2)[C@@H]1Cc1ccc2ccccc2c1O
inactive: activity change, negative = inhibition [1] 6.63% | outcome [2] | Potency [3] > 20.6 µM

CN1CCc2nc3sc(C#N)c(N)c3c(-c3cccs3)c2C1
inactive: activity change, negative = inhibition [1] -0.879% | Potency [3] > 20.6 µM

Cn1c(O)c(C=NC2CCN(Cc3ccccc3)CC2)c(=O)n(C)c1=O
inactive: activity change, negative = inhibition [1] -11.6% | outcome [2] | Potency [3] > 20.6 µM

c1cc2c(cc1[C@H]1OC[C@H]3[C@@H]1CO[C@H]3c1ccc3c(c1)OCO3)OCO2
active: Potency [4] 2 µM | Potency [7] 3.98 µM | Potency [12] 15.8 µM | Potency [9] 3.16 µM
inactive: Potency [3] > 46 µM | Potency [5] > 46 µM | outcome [6] | outcome [11]

C[C@@H](CO)NC(=O)[C@H]1C=C2c3cccc4[nH]cc(c34)C[C@H]2N(C)C1
active: Potency [4] 31.6 µM | Potency [12] 12.6 µM
inactive: Potency [3] > 46 µM | Potency [5] > 46 µM | outcome [6] | outcome [11] | Potency [7] | Potency [9]

C=CCn1c(O)c(C=Nc2ccc(N(CC)CC)cc2)c(=O)[nH]c1=O
inactive: activity change, negative = inhibition [1] -13.2% | outcome [2] | Potency [3] > 20.6 µM

CN1C(=O)CN=C(c2ccc(Cl)cc2)c2cc(Cl)ccc21
inactive: activity change, negative = inhibition [1] 10.4% | outcome [2] | Potency [3] > 20.6 µM

Nc1c(C(=O)NCc2ccco2)c2nc3ccccc3nc2n1CCN1CCCCC1
active: Potency [13] 7.94 µM
inactive: activity change, negative = inhibition [1] 29.1% | Potency [3] > 20.6 µM

CCCCCCn1c(O)c(C=Nc2c(C)n(C)n(-c3ccccc3)c2=O)c(=O)[nH]c1=O
inactive: activity change, negative = inhibition [1] -18.8% | outcome [2] | Potency [3] > 20.6 µM

CO[C@@H](C)[C@](O)(C(=O)OC1=CCN2CC[C@H](O)[C@H]12)C(C)C
inactive: Potency [4] | Potency [3] > 46 µM | Potency [5] > 46 µM | outcome [6] | outcome [11] | Potency [7] | Potency [12] | Potency [9]

C[C@@H]1CCC/C=C\[C@H]2C[C@H](O)C[C@@H]2[C@H](O)/C=C\C(=O)O1
inactive: Potency [4] | Potency [3] > 46 µM | Potency [5] > 46 µM | outcome [6] | outcome [11] | Potency [7] | Potency [12] | Potency [9]

CN1C[C@H](CO)C=C2c3cccc4[nH]cc(c34)C[C@H]21
active: Potency [4] 1 µM
inactive: Potency [3] > 46 µM | Potency [5] > 46 µM | outcome [6] | outcome [11]
